# From the supplement of paper PMC4100887
# ± gives the standard deviation of the averaged measurements.
# Tests used:
# IMR-90 = test: relative cell viability (ATPlite) vs untreated control (fraction); higher = less toxic; settings: 1 µM; 72 h
# K562 [1] = test: as above; settings: 1 µM; 72 h
# K562 [2] = test: relative cell viability (ATPlite) vs untreated control, with imatinib (fraction); higher = less toxic; settings: 1 µM; 72 h; imatinib 0.125 µM
SMILES,relative cell viability (IMR-90),relative cell viability (K562 [1]),relative cell viability (K562 [2])
Cc1nc2cc3nc(-c4cccs4)cnc3cc2n1C,0.894 ± 0.058,0.343 ± 0.04,0.288 ± 0.015
O=C1NCCc2[nH]c(-c3ccnc(-c4cnc5ccccc5c4)c3)cc21 [MK-2 Inhibitor III],0.884 ± 0.11,0.837 ± 0.085,0.709 ± 0.057
O=C(Nc1ccc(Cl)cc1)c1ccccc1NCc1ccncc1 [VEGF Receptor Tyrosine Kinase Inhibitor II],0.987 ± 0.064,0.852 ± 0.056,0.802 ± 0.036
CO[C@H]1C[C@@H]2CC[C@@H](C)[C@@](O)(O2)C(=O)C(=O)N2CCCC[C@H]2C(=O)O[C@H]([C@H](C)C[C@@H]2CC[C@@H](O)[C@H](OC)C2)CC(=O)[C@H](C)/C=C(\C)[C@@H](O)[C@@H](OC)C(=O)[C@H](C)C[C@H](C)/C=C/C=C/C=C/1C [Rapamycin],0.598 ± 0.075,0.585 ± 0.032,0.481 ± 0.036
CN1C(=O)C(Cc2c[nH]c3ccccc23)NC1=S (stereo unspecified) [Necrostatin-1],0.915 ± 0.058,0.921 ± 0.1,0.785 ± 0.044
COc1ccc2nc3n[nH]c(C)c3c(NCCOCCO)c2c1,1 ± 0.077,1.02 ± 0.064,0.843 ± 0.066
Cc1ccc([N+](=O)[O-])cc1S(=O)(=O)N(C)/N=C/c1cnc2ccc(Br)cn12 [PI 3-Kα Inhibitor VIII],0.166 ± 0.031,0.763 ± 0.071,0.681 ± 0.044
CSc1nc(-c2ccnc(NC(C)c3ccccc3)c2)c(-c2ccc(F)cc2)[nH]1 (stereo unspecified) [p38 MAP Kinase Inhibitor III],1.03 ± 0.072,0.909 ± 0.024,0.735 ± 0.038
CC[n+]1c(/C=C/N(C)c2ccccc2)n(-c2ccccc2)c2ccc(-c3nc4ccccc4s3)cc21 [Akt Inhibitor IV],0.924 ± 0.1,0.169 ± 0.082,0.0639 ± 0.02
N#Cc1c(C2CCNCC2)cc(-c2c(O)cccc2OCC2CC2)nc1N [IKK-2 Inhibitor VIII],1.01 ± 0.12,0.871 ± 0.048,0.718 ± 0.021
"O=c1[nH][nH]c2nnc(-c3c(-c4ccccc4)nn4ccccc34)cc12 [ERK Inhibitor II, Negative control]",0.966 ± 0.077,0.833 ± 0.086,0.758 ± 0.019
CC(=O)c1ccc(N2CCOCC2)cc1O [DNA-PK Inhibitor III],1.02 ± 0.093,0.878 ± 0.059,0.782 ± 0.027
Cn1cnc2cc3c(Nc4cccc(Br)c4)ncnc3cc21,0.973 ± 0.054,1.02 ± 0.078,0.874 ± 0.02
c1ccc(-c2cnc(Nc3ccc(OCCN4CCCC4)cc3)s2)cc1 [Flt-3 Inhibitor III],0.924 ± 0.052,0.916 ± 0.065,0.797 ± 0.031
N#C/C(=C(/N)Sc1ccccc1N)c1cccc(C(O)c2ccncc2)c1 (stereo unspecified) [MEK Inhibitor I],1.02 ± 0.1,0.732 ± 0.045,0.581 ± 0.03
O=C(c1ccc(Nc2nccc(-c3cc4ccccc4s3)n2)cc1)N1CCC(N2CCCC2)CC1 [IKK Inhibitor VII],0.972 ± 0.066,0.773 ± 0.022,0.632 ± 0.031
"CCCCCCCCCCCCCCCCn1cc[n+](Cc2ccccc2)c1C [eEF-2 Kinase Inhibitor, NH125]",0.948 ± 0.11,0.506 ± 0.092,0.401 ± 0.1
"N#Cc1cc([N+](=O)[O-])c2sc(C(N)=O)[n+]([O-])c2c1 [Polo-like Kinase Inhibitor II, BTO-1]",1.01 ± 0.12,0.88 ± 0.081,0.709 ± 0.056
CN(C)CCCn1cc(C2=C(c3c[nH]c4ccccc34)C(=O)NC2=O)c2ccccc21 [Bisindolylmaleimide I],0.895 ± 0.12,0.169 ± 0.052,0.137 ± 0.042
Cn1c2ccccc2c2c3c(c4c5ccccc5n(CCC#N)c4c21)CNC3=O,1.03 ± 0.093,0.854 ± 0.1,0.739 ± 0.048
N#CC(c1ccnc(NCCc2cccnc2)n1)c1nc2ccccc2s1 (stereo unspecified) [JNK Inhibitor V],1.01 ± 0.077,0.851 ± 0.092,0.703 ± 0.056
CC(C)[C@H](CO)Nc1nc(Nc2cccc(Cl)c2)c2ncn(C(C)C)c2n1 [Purvalanol A],1.04 ± 0.11,0.885 ± 0.065,0.75 ± 0.072
CC(C)[C@H](CO)Nc1nc(Nc2cc(N)cc(Cl)c2)c2ncn(C(C)C)c2n1 [Aminopurvalanol A],0.837 ± 0.084,0.916 ± 0.037,0.796 ± 0.025
O=c1cc(N2CCOCC2)oc2c1ccc1ccccc12 [DNA-PK Inhibitor II],1 ± 0.061,0.815 ± 0.041,0.754 ± 0.023
N#Cc1c(NC(=O)c2cccc3ccccc23)sc2c1CCCC2 [JNK Inhibitor IX],0.97 ± 0.044,0.143 ± 0.058,0.101 ± 0.04
"O=C1Nc2ccc(Cl)cc2/C1=C/c1cc(Cl)c(O)c(Cl)c1 [PKR Inhibitor, Negative Control]",0.968 ± 0.089,0.848 ± 0.072,0.721 ± 0.058
Nc1n[nH]c(N)c1N=Nc1ccc(O)cc1 [Cdk9 Inhibitor II],0.93 ± 0.099,0.839 ± 0.073,0.765 ± 0.035
